Shown is part of a subset that was picked to be rich in hits.
Glioma ERSR ind: induces the endoplasmic reticulum stress response in human glioma cells. U87-MG GRP78 promoter luciferase reporter, 16 h. Potency, µM, for the others: at the highest dose activation, actives largely listed as activators. 0.02% of 420,000 active; further: series mostly up to about 76 µM; % of control where 0% means no effect; nearly all actives have a fitted effect of over 35% in size
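Stably transfected U87-MG glioma cells carrying a GRP78-based luciferase sensor; 16 h compound incubation. Luminescence end-point read 10 min after Bright-Glo addition at room temperature.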
Sfp inh: Sfp phosphopantetheinyl transferase inhibition | 3.5% of 310,000 active | Q9F4F7 | Potency, µM, inactives show largest response in the series, negative = inhibition, most hits filed as inhibitors | Biochemical Sfp PPTase activity, qHTS;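 further: the enzyme is Sfp with the accession as filed and its product quenches rhodamine fluorescence; 0% = enzyme reaction without inhibitor and -100% = no enzyme wells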
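Fluorescence-quenching assay: 15 nM Sfp-PPTase preincubated 15 min at room temperature with compound, then 5 uM rhodamine-CoA and 12.5 uM BHQ-2-labelled YbbR peptide added. Fluorescence (ex 525/em 598 nm) read at start and after 30 min; difference gives rate.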
G9a block: blocks human histone lysine methyltransferase G9a | Q96KQ7 | G9a H3K9 monomethylation, AlphaScreen, 2 h | Potency, µM (top dose mostly 102 µM), for the others: at the highest dose activity, negative = inhibition, actives largely listed as inhibitors | 8.8% of 350,000 active | AID 504332; further: on the % scale 0 is the no-effect control and ±100 the full control effect; nearly all actives have a fitted effect of over 75% in size
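Compounds were preincubated with 20 nM G9a for 15 min, after which biotinylated H3K9 peptide (500 nM) and SAM (20 uM) started a 2 h room-temperature reaction. Monomethylated product was quantified by antibody-based AlphaScreen chemiluminescence.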
ALOX12 inh: ALOX12 (human) lipoxygenase inhibition; AID 1671190; Potency, µM (top dose mostly 108 µM), for the others: at the top dose activity change, negative = inhibition, actives largely listed as inhibitors; 1.1% of 580,000 active; P18054; purified 12hLO, xylenol orange hydroperoxide absorbance; further: on the % scale 0 is the no-effect control and ±100 the full control effect
Target sequence (P18054 whole entry, looked up): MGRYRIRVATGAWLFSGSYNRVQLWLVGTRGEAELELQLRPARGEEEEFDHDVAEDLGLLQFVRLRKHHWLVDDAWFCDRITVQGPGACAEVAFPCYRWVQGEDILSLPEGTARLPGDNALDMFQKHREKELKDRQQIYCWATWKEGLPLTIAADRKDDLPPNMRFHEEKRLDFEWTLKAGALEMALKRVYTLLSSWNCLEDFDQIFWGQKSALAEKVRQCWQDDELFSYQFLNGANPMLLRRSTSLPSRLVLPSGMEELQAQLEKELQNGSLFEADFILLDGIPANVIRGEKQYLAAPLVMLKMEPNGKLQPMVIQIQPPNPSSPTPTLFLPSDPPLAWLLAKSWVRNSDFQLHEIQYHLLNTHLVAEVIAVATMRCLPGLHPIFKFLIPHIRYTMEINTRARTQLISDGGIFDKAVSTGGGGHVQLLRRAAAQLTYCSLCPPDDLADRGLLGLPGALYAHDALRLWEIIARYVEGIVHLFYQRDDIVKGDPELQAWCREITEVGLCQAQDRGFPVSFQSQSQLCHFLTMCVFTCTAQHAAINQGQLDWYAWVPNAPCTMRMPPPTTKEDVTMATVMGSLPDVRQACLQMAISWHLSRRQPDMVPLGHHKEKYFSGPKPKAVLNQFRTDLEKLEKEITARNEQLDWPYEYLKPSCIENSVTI
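Purified human 12hLO (150 nM final) in 25 mM Hepes, 0.01% Triton X-100, pH 7.0 was preincubated 15 min at room temperature with compound. Then 40 uM arachidonic acid was added, 30 min. Hydroperoxide was read by Fe-XO absorbance ratio 573/405 nm.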
VDR inhibitor: vitamin D3 receptor (human) inhibition. VDR-SRC2-3 peptide fluorescence polarization, 2 h. P11473. Potency, µM, for the others: max response, negative = inhibition, actives largely listed as inhibitors. 0.93% of 400,000 active; further: on the % scale 0 is the no-effect control and ±100 the full control effect
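FP read-out; VDR + SRC2-3 coactivator peptide; 23 nl compound by pintool; 2 h RT incubation; reagents held at 4 deg C, protected from light.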
Starred values were filed as active, the others as inactive; [ ] = dose if it differs, or a comment. The call rests on the fitted dose curve; in most records, active means well fitted curve in the direction sought with a large enough effect; inconclusive means small, poorly fitted or top-dose-only effect, or another doubt; inactive means no such curve, though single readings can be large; an effect the other way counts as inactive or inconclusive. Potency means the concentration at half of the fitted maximal effect.

How did CCSC1=C(C#N)C2(CCCCC2)C(C#N)C(=O)N1 (centres undefined) do in these assays?
Glioma ERSR ind: -3%; Sfp inh: 13%; G9a block: -4%[59 µM]; ALOX12 inh: -14%; VDR inhibitor: -4%

How did CCC(=O)Oc1c(Sc2ccc(Cl)cc2)c(C)nn1-c1ccccc1 do in these assays?
Glioma ERSR ind: -5%; G9a block: 2.8µM*; ALOX12 inh: 16µM*; VDR inhibitor: 79µM*

How did CCOc1ccc2nc(SCC(=O)Nc3cccc(S(=O)(=O)NC4=NCCCCC4)c3)[nH]c2c1 do in these assays?
Glioma ERSR ind: -4%; Sfp inh: -22%; G9a block: 45µM*; ALOX12 inh: -1%; VDR inhibitor: 0%

How did COC(=O)c1cccc(OC(=O)c2cccs2)c1 do in these assays?
ALOX12 inh: -32%

How did CC1=C(OS(=O)(=O)c2ccc(C)cc2)C(C)(C)C(c2ccccc2)OC1=O (centres undefined) do in these assays?
ALOX12 inh: -9%

How did Cn1c(-c2cccnc2)cc2cnc(Nc3ccc(OC(F)(F)F)cc3)cc21 do in these assays?
ALOX12 inh: -6%

What do the screens show for `CCCNC(=O)c1ccc2c(=O)n3c(-c4ccc(C)cc4)csc3nc2c1`?
Glioma ERSR ind: -2%; Sfp inh: inconclusive; G9a block: inconclusive; ALOX12 inh: 11µM*; VDR inhibitor: -2%

How did Cc1cccc(OCCOCCN2CCOCC2)c1C do in these assays?
Glioma ERSR ind: -1%; Sfp inh: 15%; G9a block: 7%[12.7 µM]; ALOX12 inh: 14%; VDR inhibitor: -1%

What do the screens show for `COc1cc(OC)cc(C(=O)/C=C2\Sc3ccccc3N2C)c1`?
Glioma ERSR ind: 2%; Sfp inh: 50µM*; ALOX12 inh: -6%; VDR inhibitor: -8%

What do the screens show for `CC(C)c1ccc(CN2CCN(C(=O)c3cccc4ncccc34)CC2)cc1`?
ALOX12 inh: -11%

Results for COC(=O)C1=C(C)Nc2nc3ccccc3n2C1c1ccc(O)c(OC)c1 (centres undefined) ?
ALOX12 inh: 25%

How did COc1cccc(-c2ccc3c(c2)N(Cc2ccc(F)cc2)C(=O)C(C)S3)c1 (centres undefined) do in these assays?
Glioma ERSR ind: -4%; ALOX12 inh: inconclusive

Results for CC(=O)N(/N=C1/C(=O)Nc2ccccc21)c1ccccc1 ?
Glioma ERSR ind: 5%; Sfp inh: -19%; G9a block: 14µM*; ALOX12 inh: -4%; VDR inhibitor: 4%

Results for COc1cc(C2CC(=O)Nc3c(C(=O)O)cn(-c4ccc(F)cc4)c32)cc(OC)c1OC (centres undefined) ?
ALOX12 inh: -57%

How did Nc1ccc(N2CCOCC2)c2nonc12 do in these assays?
Glioma ERSR ind: 1%; Sfp inh: inconclusive; ALOX12 inh: 40µM*; VDR inhibitor: 89µM*

Results for O=C(O)c1ccccc1-c1ccc(C=c2sc3nc4cc(Br)cnc4n3c2=O)o1 ?
Glioma ERSR ind: -2%; ALOX12 inh: 7.9µM*

What do the screens show for `Cn1nnc(NC(=S)NC(=O)c2cccc3ccccc23)n1`?
Glioma ERSR ind: -3%; Sfp inh: 35µM*; G9a block: 7.9µM*; ALOX12 inh: 0.63µM*; VDR inhibitor: -6%

How did c1ccc(-c2ccccc2OCCCN2CCCCCC2)cc1 do in these assays?
Glioma ERSR ind: -3%; Sfp inh: -18%; G9a block: 3.5µM*; ALOX12 inh: inconclusive; VDR inhibitor: -19%

Results for Cc1ccc(C(=O)N2CCC(CCC(=O)NCCc3c[nH]c4ccccc34)CC2)cc1 ?
ALOX12 inh: 14%

Results for CCNc1nc(NCC)nc(N/N=C/c2ccc([N+](=O)[O-])o2)n1 ?
Glioma ERSR ind: -2%; Sfp inh: -11%; G9a block: 1.8µM*; ALOX12 inh: 8%; VDR inhibitor: -5%

What do the screens show for `COc1cccc(C(=O)N2CCC3(CC2)NC(=O)N(Cc2ccc(F)cc2)C3=O)c1`?
ALOX12 inh: 9%

How did COc1ccc(-n2c(C)cc(C3=NNC(=NC4CC4)SC3)c2C)cc1 do in these assays?
Glioma ERSR ind: 1%; Sfp inh: -108%; G9a block: 42%; ALOX12 inh: inconclusive; VDR inhibitor: 6%

How did COc1ccccc1CNCc1cc(Br)ccc1OC do in these assays?
Glioma ERSR ind: -6%; Sfp inh: 63µM*; G9a block: 8.9µM*; ALOX12 inh: -17%; VDR inhibitor: -4%

Compound activity deposited in PubChem BioAssay by National Center for Advancing Translational Sciences (NCATS).
